Measured values as given in PubChem BioAssay.
The source made the active and inactive calls.

Columns and labels:
[1] = system: Wnt5a (protein binding on small-molecule microarray); test: Wnt5a binders on small-molecule microarray, primary screen, biophysical, 635/667 nm fluorescence (AID 1142); details: 635 nm fluorescence, higher = more signal;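 note: fluorescence read at 667 nm with signal to noise per printed feature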
[2] = cell viability in Huh7 cells, primary screen, cytotoxicity control for HCV replication inhibitor project, CellTiter-Glo luminescence, basal, 48 h (AID 1143); details: Huh7 HCV replicon, higher = more signal, called active from +8 up or from −8 down;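 note: Huh7 hepatoma cells carrying a hepatitis C replication reporter with no stimulus; test concentration not given here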
[3] = CREB reporter modulators without forskolin, primary screen, cell-based, PC12, CRE-LacZ reporter, unstimulated (AID 1145); details: no forskolin, luminescence, 4.5 h, higher = more signal, called active from +8 up or from −8 down
[4] = CREB reporter modulators under forskolin, primary screen, cell-based, PC12, CRE-LacZ reporter, forskolin-stimulated (AID 1146); details: luminescence, 4.5 h, higher = more signal, called active from +8 up or from −8 down;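 note: PC12 cells with 6xCRE LacZ reporter stimulated by forskolin 10 µM; beta-galactosidase reporter signal reflecting CREB driven transcription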
[5] = biological target: Streptavidin (Streptomyces avidinii) (UniProt P22629); test: streptavidin binders on small-molecule microarray, primary screen, artefact control for SMM compound annotation, biophysical, 635/667 nm fluorescence (AID 1147); details: streptavidin binding, higher = more signal;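 note: signal reflects streptavidin binding to arrayed compounds as a control protein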
[6] = small-molecule binders of probe aInhba, primary screen, biochemical, small-molecule microarray, 635/667 nm fluorescence (AID 1148); details: higher = more signal;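 note: score merges 667nm spot fluorescence with signal-to-noise for antibody binding to printed compounds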
Torsin-1A (Homo sapiens) [7] = biological target: Torsin-1A (Homo sapiens) (UniProt O14656); test: torsin A binders from cell lysate, primary screen, small-molecule microarray, wild-type, 635/667 nm (AID 1149); details: COS7 hTOR1A-WT lysate, 635 nm fluorescence, higher = more signal
Torsin-1A (Homo sapiens) [8] = biological target: Torsin-1A (Homo sapiens) (UniProt O14656); test: small-molecule binders of mutant TOR1A in lysate, primary screen, cell lysate, small-molecule microarray, COS7 lysate, 635/667 nm fluorescence (AID 1150); details: COS7 hTOR1A mutant lysate, 635 nm fluorescence, higher = more signal;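 note: score pools 667 nm emission and signal to noise measuring lysate protein binding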
[9] = system: Sonic hedgehog protein (Shh); test: small-molecule binders of Shh protein, primary screen, biochemical, small-molecule microarray, 635/667 nm fluorescence (AID 1151); details: small-molecule microarray binding, 635 nm fluorescence; higher = more signal;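 note: Shh protein binding to compounds spotted on small-molecule microarray slides; score combines spot fluorescence intensity with signal-to-noise across triplicate slides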
[10] = E. coli DRC41 culture turbidity changes, primary screen, E. coli filamentation inducer project, strain DRC41, OD650, 48 h (AID 1152);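 note: E. coli MC1000 strain DRC41 lacking acrAB efflux pump and sulA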; details: E. coli DRC41 (acrAB sulA), higher = more signal, called active from +8 up or from −8 down
[11] = small-molecule binders of probe aLefty1, primary screen, biochemical, small-molecule microarray, 635/667 nm fluorescence (AID 1153); details: higher = more signal;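 note: score merges spot fluorescence with signal-to-noise ratio from the scanned slide images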
[12] = PSAC antagonists in infected red cells, primary screen, cell-based, P. falciparum Indochina, OD700, 1 h (AID 1154); details: P. falciparum Indochina infected RBC osmotic lysis, higher = more signal, called active from +8 up or from −8 down
[13] = PSAC antagonists in infected red cells, primary screen, cell-based, P. falciparum Indochina, OD700, 2 h (AID 1155);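 note: lysis reports solute entry through the parasite surface anion channel PSAC; channel blockers reduce lysis of infected cells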; details: P. falciparum Indochina infected erythrocytes, osmotic lysis OD700; higher = more signal, called active from +8 up or from −8 down
[14] = osmotic lysis modulators in infected erythrocytes, primary screen, PSAC antagonist project, cell-based, P. falciparum Indochina, OD700, 3 h (AID 1156); details: higher = more signal, called active from +8 up or from −8 down
[15] = PSAC antagonists in infected red cells, primary screen, cell-based, P. falciparum Indochina, OD700, 18 h (AID 1157); details: P. falciparum Indochina infected erythrocytes, osmotic lysis OD700, 18 h; higher = more signal, called active from +8 up or from −8 down
[16] = modulators of S6 phosphorylation in cells, primary screen, cell-based, A549, cytoblot, luminescence, serum-stimulated (AID 1158); details: A549 phospho-S6 cytoblot, 5 h, higher = more signal;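 note: serum-stimulated A549 lung adenocarcinoma cells; signal is phosphorylated S6 detected by cytoblot immunostaining with HRP secondary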
[17] = biological target: NADPH oxidase 2 (Homo sapiens) (UniProt P04839); test: NOX2-dependent H2O2 signal modulators, primary screen, NOX inhibitor project, cell-based, HEK293-NOX2, PMA-stimulated, Amplex Red fluorescence (AID 1159); details: 45 min, higher = more signal, called active from +8 up or from −8 down; note: test concentration not given here
[18] = biological target: NADPH oxidase 4 (Homo sapiens) (UniProt Q9NPH5); test: NOX4-dependent H2O2 signal modulators, primary screen, NOX inhibitor project, cell-based, HEK293-NOX4, tetracycline-induced, Amplex Red fluorescence (AID 1160); details: 45 min, higher = more signal, called active from +8 up or from −8 down
[19] = biological target: NADPH oxidase 5 (Homo sapiens) (UniProt Q96PH1); test: NOX5-dependent H2O2 signal modulators, primary screen, NOX inhibitor project, cell-based, HEK293-NOX5, Amplex Red fluorescence (AID 1161); details: HEK293-NOX5, ionomycin, 45 min, higher = more signal
[20] = A549 cell viability effects, profiling panel, calcein-AM fluorescence, 48 h, basal (AID 1162); details: higher = more signal; note: test concentration not given here

Sequence of NADPH oxidase 4 (Homo sapiens) (Q9NPH5 whole entry, looked up): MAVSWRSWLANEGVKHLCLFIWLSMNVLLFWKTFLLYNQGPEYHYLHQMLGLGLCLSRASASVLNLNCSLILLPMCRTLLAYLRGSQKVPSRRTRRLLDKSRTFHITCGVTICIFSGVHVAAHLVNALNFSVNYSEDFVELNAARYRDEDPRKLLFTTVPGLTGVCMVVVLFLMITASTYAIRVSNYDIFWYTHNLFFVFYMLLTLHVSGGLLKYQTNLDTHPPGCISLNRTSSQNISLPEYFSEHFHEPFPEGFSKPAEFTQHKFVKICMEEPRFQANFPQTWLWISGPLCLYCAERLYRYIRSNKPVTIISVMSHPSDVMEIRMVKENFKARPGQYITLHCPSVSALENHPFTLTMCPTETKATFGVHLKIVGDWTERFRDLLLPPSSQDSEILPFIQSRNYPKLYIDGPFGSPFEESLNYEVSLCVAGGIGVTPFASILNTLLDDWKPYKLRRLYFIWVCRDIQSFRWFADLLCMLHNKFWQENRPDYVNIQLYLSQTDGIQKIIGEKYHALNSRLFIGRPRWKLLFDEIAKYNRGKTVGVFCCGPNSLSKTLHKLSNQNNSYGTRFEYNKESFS
Sequence of Streptavidin (Streptomyces avidinii) (P22629 whole entry, looked up): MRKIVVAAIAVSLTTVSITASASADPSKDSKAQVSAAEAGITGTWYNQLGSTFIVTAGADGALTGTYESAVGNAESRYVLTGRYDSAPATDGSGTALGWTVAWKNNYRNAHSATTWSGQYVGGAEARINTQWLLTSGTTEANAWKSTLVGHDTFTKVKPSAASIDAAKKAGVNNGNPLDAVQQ
Sequence of NADPH oxidase 2 (Homo sapiens) (P04839 whole entry, looked up): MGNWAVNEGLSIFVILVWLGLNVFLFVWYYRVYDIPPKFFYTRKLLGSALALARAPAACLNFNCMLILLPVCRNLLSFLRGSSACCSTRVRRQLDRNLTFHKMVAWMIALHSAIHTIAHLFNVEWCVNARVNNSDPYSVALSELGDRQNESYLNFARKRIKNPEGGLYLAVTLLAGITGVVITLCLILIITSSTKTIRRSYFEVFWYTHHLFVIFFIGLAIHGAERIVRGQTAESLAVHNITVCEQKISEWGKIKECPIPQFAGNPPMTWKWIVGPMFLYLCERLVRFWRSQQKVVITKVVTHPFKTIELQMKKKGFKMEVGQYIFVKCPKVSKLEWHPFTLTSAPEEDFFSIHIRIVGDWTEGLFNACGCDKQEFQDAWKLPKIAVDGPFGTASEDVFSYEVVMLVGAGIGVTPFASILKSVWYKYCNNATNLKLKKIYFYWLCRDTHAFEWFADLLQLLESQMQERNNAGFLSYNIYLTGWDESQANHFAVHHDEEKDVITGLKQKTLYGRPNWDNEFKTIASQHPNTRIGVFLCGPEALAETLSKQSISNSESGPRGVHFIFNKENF
Sequence of NADPH oxidase 5 (Homo sapiens) (Q96PH1 whole entry, looked up): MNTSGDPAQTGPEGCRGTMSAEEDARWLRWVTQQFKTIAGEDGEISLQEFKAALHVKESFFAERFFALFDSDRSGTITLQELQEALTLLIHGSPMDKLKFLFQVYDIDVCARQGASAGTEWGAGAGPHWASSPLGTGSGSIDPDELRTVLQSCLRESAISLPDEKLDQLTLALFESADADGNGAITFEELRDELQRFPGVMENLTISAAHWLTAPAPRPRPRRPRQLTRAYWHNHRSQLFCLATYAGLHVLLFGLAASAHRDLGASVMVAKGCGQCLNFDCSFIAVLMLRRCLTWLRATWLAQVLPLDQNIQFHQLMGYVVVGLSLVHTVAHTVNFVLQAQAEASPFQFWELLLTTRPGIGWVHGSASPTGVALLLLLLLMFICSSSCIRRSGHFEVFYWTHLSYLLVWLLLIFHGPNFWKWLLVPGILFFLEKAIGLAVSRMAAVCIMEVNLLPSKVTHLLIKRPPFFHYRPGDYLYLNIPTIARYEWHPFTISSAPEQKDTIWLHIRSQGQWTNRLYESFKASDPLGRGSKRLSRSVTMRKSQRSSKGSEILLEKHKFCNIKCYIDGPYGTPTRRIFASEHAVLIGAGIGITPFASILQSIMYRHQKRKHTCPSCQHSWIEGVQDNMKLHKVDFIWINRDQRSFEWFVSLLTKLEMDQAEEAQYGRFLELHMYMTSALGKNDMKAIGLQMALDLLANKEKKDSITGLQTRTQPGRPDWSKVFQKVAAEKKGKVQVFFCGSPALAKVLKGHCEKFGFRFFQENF
Sequence of Torsin-1A (Homo sapiens) (O14656 whole entry, looked up): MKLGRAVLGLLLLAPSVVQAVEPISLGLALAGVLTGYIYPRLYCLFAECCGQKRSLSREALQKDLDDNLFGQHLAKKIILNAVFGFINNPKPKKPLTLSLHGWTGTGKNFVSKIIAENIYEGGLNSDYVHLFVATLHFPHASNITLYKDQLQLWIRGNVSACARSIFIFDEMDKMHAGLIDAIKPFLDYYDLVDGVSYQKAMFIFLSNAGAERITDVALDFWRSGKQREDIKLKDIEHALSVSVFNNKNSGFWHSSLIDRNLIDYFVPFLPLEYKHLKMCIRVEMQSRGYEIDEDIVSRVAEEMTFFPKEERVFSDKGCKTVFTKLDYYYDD

SMILES	composite z-score [1]	z-score [2]	z-score [3]	z-score [4]	composite z-score [5]	composite z-score [6]	composite z-score (Torsin-1A (Homo sapiens) [7])	composite z-score (Torsin-1A (Homo sapiens) [8])	composite z-score [9]	z-score [10]	composite z-score [11]	z-score [12]	z-score [13]	z-score [14]	z-score [15]	z-score [16]	z-score [17]	z-score [18]	z-score [19]	z-score [20]
COc1ccc([Si](C)(C)[C@H]2[C@H](CCO)O[C@@]3(C(=O)N(Cc4ccc(N5C(=O)c6cccc7cccc5c67)cc4)c4ccccc43)[C@@H]2C)cc1	-0.158	-6.16 (inactive)	0.399 (inactive)	-1.05 (inactive)	0.338	-0.101	-0.294	-0.124	-0.0681	1.19 (inactive)	-0.147	3.64 (inactive)	2.29 (inactive)	-0.273 (inactive)	1.23 (inactive)	1.63	0.469 (inactive)	0.821 (inactive)	0.378	-1.02
COCCOC(=O)N1C(=O)[C@@]2(c3cc(C#CC4(O)CCCCCC4)ccc31)[C@H](c1ccc(O)cc1)N1[C@H](c3ccccc3)[C@H](c3ccccc3)OC(=O)[C@H]1[C@@H]2C(N)=O	0.496	-2.03 (inactive)	-0.168 (inactive)	-0.304 (inactive)	0.629	0.101	0.0241	0.497	1.22	1.91 (inactive)	0.181	1.14 (inactive)	-1.24 (inactive)	-1.54 (inactive)	-2.13 (inactive)	0.736	1.97 (inactive)	0.751 (inactive)	1.29	0.0692
CC(C)C(=C=CC[C@H](O)c1ccc(OCCO)cc1)C[C@H](O)COCc1ccccc1	0.317	-3.34 (inactive)	12.1 (active)	-0.14 (inactive)	0.192	-0.0986	1.11	1.42	1.96	0.811 (inactive)	0.0751	20.1 (active)	4.54 (inactive)	1.7 (inactive)	0.923 (inactive)	-0.474	-0.557 (inactive)	-0.142 (inactive)	-1.87	0.153
CC(=O)NCCCC[C@@H]1NC(=O)[C@@H]2C[C@H](C(=O)O)[C@H](c3cccc(OCCO)c3)N2C1=O	0.45	-0.533 (inactive)	0.151 (inactive)	-0.741 (inactive)	0.397	-0.0403	0.911	0.903	2.12	0.733 (inactive)	-0.138	0.495 (inactive)	0.373 (inactive)	-1.49 (inactive)	0.0814 (inactive)	0.264	-1.16 (inactive)	-0.282 (inactive)	-0.948	0.0822
CCCCC(=C=CC[C@H](O)c1cccc(OCCO)c1)CCO	-0.0668	-0.081 (inactive)	4.86 (inactive)	-0.679 (inactive)	-0.209	0.0355	1.13	0.983	0.242	0.892 (inactive)	0.37	11.4 (active)	1.91 (inactive)	1.2 (inactive)	0.774 (inactive)	-0.679	1.06 (inactive)	0.362 (inactive)	-1.64	1.13
CCOC(=O)C[C@H]1[C@H](OC(=O)c2ccc(-c3ccccc3)cc2)[C@@H](NC(=O)C2CCCCC2)c2cc(OCCCO)ccc2N1C(=O)c1ccc2ccccc2n1	0.0447	-0.0226 (inactive)	3.51 (inactive)	-0.876 (inactive)	0.391	0.0582	0.688	0.525	0.21	2.69 (inactive)	0.0278	1.45 (inactive)	-0.755 (inactive)	-0.0072 (inactive)	-1.16 (inactive)	1.5	1.13 (inactive)	1.3 (inactive)	1.94	1.23
COc1ccc([Si](C)(C)[C@H]2[C@H](CC(=O)N(CCO)Cc3ccccc3)O[C@@]3(C(=O)N(Cc4cccc(N5C(=O)COc6ccccc65)c4)c4ccccc43)[C@@H]2C)cc1	0.223	-3.26 (inactive)	2.61 (inactive)	-1.58 (inactive)	0.224	0.0566	0.275	0.493	2.03	2.01 (inactive)	0.0437	12.7 (active)	2.77 (inactive)	0.144 (inactive)	1.28 (inactive)	0.721	0.0235 (inactive)	0.789 (inactive)	2.17	0.0715
C=C(CCCC)/C(=C/C[C@@H](OC(=O)c1ccncc1)c1ccc(OCCO)cc1)c1cnc2ccccc2c1	0.826	-1.93 (inactive)	13.4 (active)	-0.929 (inactive)	1.72	0.108	0.546	0.653	2.1	1.21 (inactive)	0.199	26.2 (active)	9.47 (active)	1.54 (inactive)	1.39 (inactive)	-0.175	-1.06 (inactive)	-1.43 (inactive)	-0.922	0.4
CC(C)N1CC=CC23O[C@@H]4/C=C\CCCOC(=O)C4[C@H]2C(=O)N(CCCO)[C@@H]3C1=O (stereo not given in full)	-0.059	-0.354 (inactive)	0.191 (inactive)	-0.256 (inactive)	-1.1	-0.176	-0.934	0.367	-0.102	1.71 (inactive)	0.236	0.245 (inactive)	0.0014 (inactive)	1.1 (inactive)	-0.083 (inactive)	-0.108	1.58 (inactive)	-1.85 (inactive)	2.19	1.02
COC(=O)C(CC#Cc1ccc2c(c1)[C@]1(C(=O)N2)[C@H](C(=O)O)[C@H]2C(=O)O[C@H](c3ccccc3)[C@H](c3ccccc3)N2[C@@H]1c1ccc(OCCO)cc1)C(=O)OC	0.562	-2.27 (inactive)	-0.258 (inactive)	-1.32 (inactive)	1.25	0.0714	0.734	1.06	0.969	3.78 (inactive)	0.305	10 (active)	0.0825 (inactive)	0.646 (inactive)	-2.18 (inactive)	2.47	1.39 (inactive)	0.164 (inactive)	0.396	2.54
C[C@@H](OCc1ccccc1)C1NC(=O)[C@@]23C(=O)N[C@@H](Cc4ccccc4)C2[C@H](C)[C@@]2(C)O[C@H]2C3/C=C/C/C=C\CNC(=O)[C@@H]2CCCN2C1=O (stereo not given in full)	-0.13	-0.866 (inactive)	2.13 (inactive)	-1.55 (inactive)	-0.9	-0.192	-0.0343	1.12	0.558	2.21 (inactive)	-0.239	1.49 (inactive)	0.0899 (inactive)	0.933 (inactive)	0.231 (inactive)	0.663	-0.0597 (inactive)	0.397 (inactive)	-0.915	0.791
C[N+](C)(C)CCCCNC(=O)[C@@H]1C[C@@H]2C(=O)NCC(=O)N2[C@@H]1c1cccc(OCCO)c1	0.857	-1.08 (inactive)	-0.939 (inactive)	-0.689 (inactive)	0.461	0.124	1.87	1.1	2.16	1.78 (inactive)	-0.221	2.68 (inactive)	-1.12 (inactive)	-2.75 (inactive)	-1.98 (inactive)	0.855	-1.42 (inactive)	-0.57 (inactive)	0.766	1.59
CC(C)(C)OC(=O)CC[C@@]1(C(=O)NCc2ccccc2)N=C(c2ccc(OCCCO)cc2)O[C@@H]1c1ccccc1CN=[N+]=[N-]	1.14	-5.23 (inactive)	1.46 (inactive)	-1.42 (inactive)	1.17	0.156	0.807	0.312	0.285	2.4 (inactive)	-0.14	26.3 (active)	16.7 (active)	-0.187 (inactive)	0.712 (inactive)	2.07	-0.046 (inactive)	-0.0643 (inactive)	-1.35	1.09
COC(=O)c1c2oc(c1C(=O)OC)C(=O)N[C@@H](C(C)C)Cn1nncc1C1(CCCCC1)NC(=O)N[C@H](CO)CC2	-0.0906	-0.475 (inactive)	1.44 (inactive)	-0.575 (inactive)	0.235	-0.195	0.217	-0.422	-0.0256	3.17 (inactive)	-0.235	1.05 (inactive)	1.49 (inactive)	0.168 (inactive)	1.41 (inactive)	0.651	0.234 (inactive)	0.991 (inactive)	-0.162	2.55
CC(C)[Si](C#C[Si](C(C)C)(C(C)C)C(C)C)(O[C@H](C)c1cn([C@H](C)c2ccccc2)nn1)C(C)C	0.0985	-1.48 (inactive)	-0.332 (inactive)	-1.59 (inactive)	0.434	-0.0209	0.144	0.477	1.14	2.49 (inactive)	0.241	0.792 (inactive)	-0.533 (inactive)	-0.926 (inactive)	-1.01 (inactive)	0.728	0.586 (inactive)	0.587 (inactive)	0.265	2.27
Cc1ccc(S[C@]2(C(=O)NCCN3CCOCC3)CC(=O)N(Cc3cc(C(F)(F)F)cc(C(F)(F)F)c3)[C@@H]2c2ccc(CO)cc2)cc1	0.322	-2.39 (inactive)	-0.464 (inactive)	-1.7 (inactive)	-0.721	-0.0371	-0.847	-0.521	-0.105	2.85 (inactive)	-0.0576	1.69 (inactive)	-0.152 (inactive)	-0.468 (inactive)	-1.39 (inactive)	2.65	0.538 (inactive)	0.706 (inactive)	0.754	0.422
